Bioassay records as filed in PubChem BioAssay.
Gal4-VP16 FLuc = Gal4-VP16 reporter inhibition counter-screen; Drosophila S2 Gal4-VP16 UAS-luciferase, luminescence, 20 h; Potency, µM (series often up to 53.6 µM), for inactives: at the top dose activity, negative = inhibition, most hits filed as inhibitors; 310,000 compounds, 3.5% hits; AID 2546;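 further: Gal4-VP16 expression switched on by copper sulfate through the metallothionein promoter; nearly all actives have a fitted effect of over 50% in size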
TDP1 block = TDP1 (human) enzyme inhibition; Q9NUW8; recombinant TDP1, AlphaScreen DNA substrate cleavage; Potency, µM (titrated, usually from 130 µM), for inactives: top-dose activity change, negative = inhibition, most hits filed as inhibitors; 350,000 compounds, 0.28% hits; AID 485290; further: nearly all actives have a fitted effect of over 40% in size
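AlphaScreen read-out: signal falls as enzyme removes the 3' tyrosine-FITC from a 5'-biotinylated DNA oligo (15 nM, 5 min, RT). Enzyme was E. coli-made recombinant Tdp1 at 1 nM, exposed to compound for 15 min beforehand; beads 10 ug/ml, 10 min.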
RORg inh = ROR gamma (mouse) transcription inhibition | Potency, µM (highest dose often 53.6 µM), for the others: top-dose activity change, negative = inhibition, hits mostly inhibitors | AID 2551 | 310,000 compounds, 5.4% hits | P51450 | Drosophila S2 Gal4-RORgamma UAS-luciferase reporter, 20 h; further: nearly all actives have a fitted effect of over 60% in size
Target sequence (P51450 whole entry, looked up, the tested form may be a part): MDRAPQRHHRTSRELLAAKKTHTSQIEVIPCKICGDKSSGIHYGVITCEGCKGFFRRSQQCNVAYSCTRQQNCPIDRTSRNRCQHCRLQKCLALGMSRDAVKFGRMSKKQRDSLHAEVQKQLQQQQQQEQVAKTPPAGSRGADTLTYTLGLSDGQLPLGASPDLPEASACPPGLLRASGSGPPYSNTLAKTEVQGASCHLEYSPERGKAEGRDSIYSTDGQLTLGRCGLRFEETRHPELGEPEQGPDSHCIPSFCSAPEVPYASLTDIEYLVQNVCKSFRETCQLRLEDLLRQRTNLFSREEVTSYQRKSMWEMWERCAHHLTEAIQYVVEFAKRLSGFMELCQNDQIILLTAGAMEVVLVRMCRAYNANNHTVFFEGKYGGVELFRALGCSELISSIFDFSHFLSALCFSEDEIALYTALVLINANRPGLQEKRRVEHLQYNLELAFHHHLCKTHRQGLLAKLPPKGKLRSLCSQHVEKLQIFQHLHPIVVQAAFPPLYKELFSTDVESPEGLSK
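Drosophila Schneider cells stably carrying a metallothionein-driven Gal4 DBD–ROR gamma fusion and a UAS-Photinus luciferase reporter were exposed to compound for 1 hr, then induced with copper sulfate (700 uM final) for 20 hr at ambient temperature before luminescence reading.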
TDP1 cell CPT = growth inhibition of DT40 Tdp1-/-;hTDP1 cells with camptothecin (screen for TDP1 inhibitors); 420,000 compounds, 12% hits; AID 686979; Potency, µM (highest dose often 46.2 µM), inactives show top-dose activity change, negative = growth inhibition, hits mostly inhibitors; chicken DT40 Tdp1-/-;hTDP1 cells + 20 nM CPT, ATP luminescence, 48 h; further: nearly all actives have a fitted effect of over 55% in size
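Chicken DT40 Tdp1-/- cells complemented with human TDP1, 400 cells/well, exposed to compounds plus 20 nM camptothecin for at least 48 h at 37 C; viability read as ATP content by CellTiter-Glo luminescence.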
DT40 TDP1 no CPT = qHTS for Inhibitors of human tyrosyl-DNA phosphodiesterase 1 (TDP1): qHTS in cells in absence of CPT; DT40 Tdp1-/- hTDP1 cells, no CPT, ATP luminescence, 48 h; Potency, µM (doses to about 46.2 µM), inactives show at the highest dose activity change, negative = growth inhibition, hits mostly inhibitors; 420,000 compounds, 15% hits; AID 686978, 2013; further: nearly all actives have a fitted effect of over 55% in size
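Luminescent ATP content (CellTiter-Glo) served as the growth readout. Knockout chicken DT40 cells expressing human TDP1 were exposed to compounds without camptothecin for a minimum 48 hr at 37 °C.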
Active calls of the source: *; ? = inconclusive; . = not tested or not shown; [ ] = another dose, or the depositor's remark. An excerpt weighted towards active compounds, which were near 19% of everything screened. The call rests on the fitted dose curve; in most records, active means well fitted curve in the direction sought with a large enough effect; inconclusive means small, poorly fitted or top-dose-only effect, or another doubt; inactive means no such curve, though single readings can be large; an effect the other way counts as inactive or inconclusive. On the % scale 0 is the no-effect control and ±100 the full control effect; potency means the concentration at half of the fitted maximal effect.

SMILES	Gal4-VP16 FLuc	TDP1 block	RORg inh	TDP1 cell CPT	DT40 TDP1 no CPT
CCOC(=O)C(=O)Nc1nc(-c2ccc3c(c2)CCN3C(=O)C2CC2)c(C)s1	?	16%	16%	-2%	14%
CCOC(=O)N1CCN(Cc2nc3c(c(=O)n(C)c(=O)n3C)n2Cc2cccc3ccccc23)CC1	-4%	3%	-7%	23µM*	?
Cc1ccc(S(=O)(=O)NCc2ccc(C(=O)N3CCc4ccccc4C3)cc2)cc1	0%	5%	21%	?	29µM*
CN1CCN(c2nc(-c3ccc(Br)cc3)nnc2-c2ccccc2)CC1	-9%	6%	?	16µM*	12µM*
CCc1ccc2c(c1)NC(c1ccc(OC)cc1)=NC(c1ccncc1)=N2	.	9%	.	?	?
CC[C@]1(O)C[C@@H]2CN(CCc3c([nH]c4ccccc34)[C@@](C(=O)OC)(c3cc4c(cc3OC)N(C)C3[C@]45CCN4CC=C[C@](CC)(C45)[C@@H](OC(C)=O)[C@]3(O)C(=O)OC)C2)C1 (some centres undefined)	.	9%	.	0.025µM*	0.016µM*
CCOc1cc(N2CCOCC2)c(OCC)cc1NC(=O)c1ccc(OC(C)C)cc1	10%	8%	-2%	?	21µM*
O=C(Nc1cccc(C(F)(F)F)c1)C1CCCN(S(=O)(=O)c2cnc[nH]2)C1 (centres undefined)	-11%	8%	43%	-24%	-30%
Cc1ccsc1/C=N/NC(=O)C(=O)NCC(C)C	-15%	0%	?	13%	-6%
COc1ccc(CCNC(=O)C2CCN(C(=O)c3ccc(Cl)cc3)CC2)cc1	-2%	.	?	0%	-27%
CCCCN(CCCNC(=O)c1ccc2nc(N3CCOCC3)sc2c1)Cc1ccccc1	0%	4%	?	?	16µM*
COc1cc2nc(C)sc2cc1SC	-9%	7%	-21%	?	?
COc1cccc2cc(C(=O)NCCc3ccccc3)oc12	-27%	7%	?	-29%	?
COc1ccccc1N1CCN(C(=O)c2cc(S(=O)(=O)N3CCCCC3)ccc2C)CC1	.	2%	.	?	?
COc1cccc(-c2c(-c3cc(OC)cc(OC)c3)n(C)c3ccc(-c4cnc(N5CCOCC5)nc4)cc23)c1	.	4%	.	13µM*	23µM*
COc1cc2c(cc1OC)C(C(=O)Nc1ccc3c(c1)OCCO3)C1c3ccccc3CCN1C2=O (centres undefined)	1%	4%	-1%	?	23µM*
O=C(Oc1ccccc1N1C(=O)C2CC=CCC2C1=O)c1ccc(Br)cc1 (centres undefined)	?	3%	-14%	2%	?
Cc1cc(C)cc(N(C)S(=O)(=O)c2nnc(NC(=O)C(C)C)s2)c1	4%	.	-18%	-15%	-26%
COCc1ccc(C(=O)Nc2ccccc2C(=O)NCc2cccnc2)cc1	8%	5%	-5%	1%	6%
COc1cc(NC(=O)c2cccs2)ccc1NC(=O)Cc1ccccc1	2%	4%[56.1 µM]	?	0%	-5%
COc1ccc(-c2nc(-c3ccccc3)c(-c3cc([N+](=O)[O-])ccc3C)[nH]2)cc1O	?	12%	?	?	15µM*
CC/C(O)=C(/C#N)c1nnc2n1CCCCC2	?	-6%[56.1 µM]	20µM*	-18%	0%
CC(C)c1ccc(NC(=O)c2cc(S(=O)(=O)NC3CCCCC3)ccc2F)cc1	.	-3%	.	16µM*	18µM*
CCN(CC)CCCNC(=O)c1cn(CC)c2ccc(S(=O)(=O)N3CCc4ccccc4C3)cc2c1=O	-4%	5%	2%	?	29µM*
COc1ccc([C@@H]2CC=C(C(=O)O)CN2S(=O)(=O)c2ccc(C)cc2)cc1OC	.	-1%	.	-11%	-13%
SMILES	Gal4-VP16 FLuc	TDP1 block	RORg inh	TDP1 cell CPT	DT40 TDP1 no CPT
CCOC(=O)c1ccc(NC(=O)c2c(NC(=O)CCC(=O)O)sc3c2CCCCC3)cc1	1%	7%	10µM*	0%	29µM*
CC(NC(=O)COC(=O)CNC(=O)c1ccccc1Cl)C1CC2CCC1C2 (centres undefined)	.	-3%[56.1 µM]	.	-5%	-4%
COc1ccc(NC(=S)Nc2cccc([N+](=O)[O-])c2)cc1	-30%	3%	13µM*	-21%	-24%
C=CCS/C(N)=N\N=C\c1cc(Br)cc([N+](=O)[O-])c1O	3.2µM*	6%	0.32µM*	?	7.3µM*
CNC(=O)c1sc2nc(-c3ccc(OC)cc3)cn2c1C	10%	-6%	4%	-10%	?
CCCCC[C@@H]1C=C(C(=O)O)[C@H](c2ccc(Br)cc2)N1S(=O)(=O)c1ccc(C)cc1	.	1%	.	10%	3%
COc1ccc(CNC(=O)c2ccc(CS(=O)Cc3ccccc3Cl)o2)cc1 (centres undefined)	.	8%	.	?	18µM*
CCOc1ccc(NS(=O)(=O)c2cc(C(=O)N3CCN(c4ccccc4O)CC3)ccc2Cl)cc1	.	0%	.	-30%	?
COc1cc(OC)cc(-c2nc3nc(C)c(CCC(=O)NCCC(C)C)c(C)n3n2)c1	.	2%	.	4%	6%
C/C(=N\NC(=O)c1nnn(-c2nonc2N)c1-c1ccc2c(c1)OCO2)c1cccs1	-8%	1%	-12%	1.6µM*	?
Cc1ccc(S(=O)(=O)Nc2cccc(-c3cn4ccsc4n3)c2)cc1	?	7%	36%	?	21µM*
CCOc1ccc(NC(=O)CCn2cnc3onc(-c4ccc(F)cc4)c3c2=O)cc1	.	5%	.	-18%	-20%
COc1ccccc1C(=O)N1CCCC(c2nc(-c3cc(OC)c(OC)c(OC)c3)no2)C1 (centres undefined)	6%	0%	?	-18%	?
CCn1c(CSc2nc3ccccc3s2)nc2ccccc21	?	5%	10µM*	?	16µM*
Nc1ccc(C=Cc2ccc(N)cc2)cc1	.	.	.	21µM*	18µM*
O=[N+]([O-])c1ccc2c(c1)C=C1CCCCC1(N1CCCC1)O2 (centres undefined)	2%	8%	4%	-30%	-22%
O=S(=O)(NCc1ccccc1)c1ccc(S(=O)(=O)N(Cc2cccs2)CC2CCCO2)cc1 (centres undefined)	2%	2%	-2%	-16%	-1%
CCC(=O)N/C(N)=N/c1nc(C)c2cc(OC)ccc2n1	6%	2%	0%	13µM*	12µM*
Cc1ccccc1-n1c(SCC(=O)Nc2ccc(Cl)cc2F)nnc1-c1cc2occc2n1C	.	7%	.	?	?
C/C=C\C1=CCCC1Nc1ncnc2ccc(-c3c(C)noc3C)cc12 (centres undefined)	?	10%	11µM*	.	.
Cc1ccccc1S(=O)(=O)c1c(C)cc(C)n(C(C)C)c1=O	-4%	3%	11%	?	?
CC(C)(C)n1nnnc1C(c1ccc(Cl)cc1)N(Cc1cccnc1)Cc1ccco1 (centres undefined)	-3%	10%	?	18µM*	-25%
